# Inconclusive results are not listed. Entries that show only a call come without a potency. Activity calls are given as the source filed them. The call rests on the fitted dose curve; in most records, active means well fitted cell-killing curve with a large enough effect; inconclusive means small, poorly fitted or top-dose-only effect, or effect the other way; inactive means flat fitted curve, though single readings scatter. Where a SMILES comes first, the peptide text is derived from it. [ ]: non-standard residue; d: D form. pGlu = O=C1CC[C@@H](C(=O)O)N1; Thz = O=C(O)[C@@H]1CSCN1
# Tested on: CAOV3
# Assay: Primary qHTS to identify gynecologic anti-cancer compounds using libraries of approved drugs and bioactive compounds (AID 1345084); further: nearly all actives have a fitted effect of over 55% in size
# Conditions: Gynecologic cancer cell panel viability, ATPlite luminescence, 48 h; series mostly up to 57.5 µM
# Procedure, shortened: (§1)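 Cells, 1,000 per well, were allowed to settle for 16 h at 37 C before compound addition. Five concentrations were tested for 48 h, and viability was read by ATPlite luminescence after 15 min at room temperature.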
# Potency means the concentration at half of the fitted maximal effect.
row,Structure (SMILES),Potency
1,CN1[C@@H]2CC[C@H]1CC(OC(=O)C(CO)c1ccccc1)C2 (some centres undefined),inactive
2,O=C(O)CC1CC(c2ccccc2)=NO1 (centres undefined),inactive
3,CN(CCCOc1ccc(Cc2ccccc2)cc1)CCC(=O)O,inactive
4,COC(=O)C1=C(C)NC(C)=C(C(=O)OCC(C)C)C1c1ccccc1[N+](=O)[O-] (centres undefined),inactive
5,O=C(O)[C@H](CC(=O)N1C[C@H]2CCCC[C@H]2C1)Cc1ccccc1,inactive
6,NC(=O)C(c1ccccc1)(c1ccccc1)[C@@H]1CCN(CCc2ccc3c(c2)CCO3)C1,inactive
7,Nc1ccc(O)c([N+](=O)[O-])c1,inactive
8,O=C(Nc1ccc2c(c1)CCN(Cc1ncn[nH]1)C2)c1ccccc1-c1ccc(C(F)(F)F)cc1,inactive
9,Nc1ccc([N+](=O)[O-])cc1O,inactive
10,CC(=O)O[C@H]1C[C@@]2(C)[C@@H](C[C@@H](O)[C@H]3[C@@]4(C)CC[C@@H](O)[C@@H](C)[C@@H]4CC[C@@]32C)/C1=C(\CCC=C(C)C)C(=O)O,inactive
11,COc1cc(CNC(=O)CCCC/C=C/C(C)C)ccc1O,inactive
12,Fc1ccc2[nH]c(CN3CCN(c4ccccn4)CC3)cc2c1,inactive
13,Cc1cc(O)c2ccccc2c1O,inactive
14,O=[N+]([O-])c1ccc(CNc2nc(NCc3cccc(C(F)(F)F)c3)nc3nc[nH]c23)cc1,inactive
15,O=C1CN(/N=C/c2ccc([N+](=O)[O-])o2)C(=O)N1,inactive
16,Clc1ccccc1-c1nc(-c2ccncc2)no1,inactive
17,COC(=O)C1=C(C)NC(C)=C(C(=O)OC)C1c1cccc(NC(=O)NCCCN2CCC(c3cccc(OC)c3)CC2)c1,22.4 µM (active)
18,Oc1c(Br)cc(Br)c2cccnc12,inactive

# Tested on: CASKI
# Assay: as above
# Conditions: Gynecologic cancer cell panel viability, ATPlite luminescence, 48 h; series mostly up to 57.5 µM
# Procedure, shortened: as §1
row,Structure (SMILES),Potency
1,O=Cc1ccc(O)c(O)c1O,inactive
2,CN1[C@@H]2CC[C@H]1CC(OC(=O)C(CO)c1ccccc1)C2 (some centres undefined),inactive
3,O=C(O)c1cc(O)c(O)c(O)c1,inactive
4,Cc1[nH]cnc1CN1CCc2c(c3ccccc3n2C)C1=O,inactive
5,O=C(O)CC1CC(c2ccccc2)=NO1 (centres undefined),inactive
6,CN(CCCOc1ccc(Cc2ccccc2)cc1)CCC(=O)O,inactive
7,COC(=O)C1=C(C)NC(C)=C(C(=O)OCC(C)C)C1c1ccccc1[N+](=O)[O-] (centres undefined),inactive
8,O=C(O)[C@H](CC(=O)N1C[C@H]2CCCC[C@H]2C1)Cc1ccccc1,inactive
9,NC(=O)C(c1ccccc1)(c1ccccc1)[C@@H]1CCN(CCc2ccc3c(c2)CCO3)C1,inactive
10,C#C[C@]1(O)CC[C@H]2[C@@H]3CCc4cc(O)ccc4[C@H]3CC[C@@]21C,inactive
11,Nc1ccc(O)c([N+](=O)[O-])c1,inactive
12,O=C(Nc1ccc2c(c1)CCN(Cc1ncn[nH]1)C2)c1ccccc1-c1ccc(C(F)(F)F)cc1,inactive
13,CC(=O)O[C@H]1C[C@@]2(C)[C@@H](C[C@@H](O)[C@H]3[C@@]4(C)CC[C@@H](O)[C@@H](C)[C@@H]4CC[C@@]32C)/C1=C(\CCC=C(C)C)C(=O)O,inactive
14,COc1cc(CNC(=O)CCCC/C=C/C(C)C)ccc1O,inactive
15,Fc1ccc2[nH]c(CN3CCN(c4ccccn4)CC3)cc2c1,inactive
16,O=C(Nc1ccc2[nH]ncc2c1)C1CCC1,inactive
17,Cc1cc(O)c2ccccc2c1O,inactive
18,O=[N+]([O-])c1ccc(CNc2nc(NCc3cccc(C(F)(F)F)c3)nc3nc[nH]c23)cc1,inactive
19,O=C(O)/C=C\C(=O)O,inactive
20,CCCCN(CC)c1nc(C)nc2c1c(C)cn2-c1c(C)cc(C)cc1C,inactive
21,CC(C(=O)O)c1ccc(C(=O)c2ccccc2)s1 (centres undefined),inactive
22,O=C1CN(/N=C/c2ccc([N+](=O)[O-])o2)C(=O)N1,inactive
23,CC1(C)[C@@H](O[C@H]2O[C@H](C(=O)O)[C@@H](O)[C@H](O)[C@H]2O[C@@H]2O[C@H](C(=O)O)[C@@H](O)[C@H](O)[C@H]2O)CC[C@]2(C)[C@H]3C(=O)C=C4[C@@H]5C[C@@](C)(C(=O)O)CC[C@]5(C)CC[C@@]4(C)[C@]3(C)CC[C@@H]12,inactive
24,COc1ccc(/C=C/C(=O)Nc2ccccc2C(=O)O)cc1OC,inactive
25,CC(C(=O)O)c1ccc(C(=O)c2cccs2)cc1 (centres undefined),inactive
26,Nc1nc2ccc([N+](=O)[O-])cc2s1,inactive
27,O=C1CC[C@@H](C(=O)N2CSC[C@H]2C(=O)O)N1 ([pGlu]-[Thz]-OH),inactive
28,CC1(C)S[C@@H]2[C@H](NC(=O)[C@H](N)c3ccccc3)C(=O)N2[C@H]1C(=O)O,inactive
29,Oc1c(Br)cc(Br)c2cccnc12,inactive
30,S=c1[nH]c2ccccc2s1,inactive

# Tested on: Es-2
# Assay: as above
# Conditions: Gynecologic cancer cell panel viability, ATPlite luminescence, 48 h; series mostly up to 57.5 µM
# Procedure, shortened: as §1
row,Structure (SMILES),Potency
1,O=Cc1ccc(O)c(O)c1O,inactive
2,CN1[C@@H]2CC[C@H]1CC(OC(=O)C(CO)c1ccccc1)C2 (some centres undefined),inactive
3,O=C(O)c1cc(O)c(O)c(O)c1,inactive
4,Cc1[nH]cnc1CN1CCc2c(c3ccccc3n2C)C1=O,inactive
5,O=C(O)CC1CC(c2ccccc2)=NO1 (centres undefined),inactive
6,CN(CCCOc1ccc(Cc2ccccc2)cc1)CCC(=O)O,inactive
7,COC(=O)C1=C(C)NC(C)=C(C(=O)OCC(C)C)C1c1ccccc1[N+](=O)[O-] (centres undefined),inactive
8,O=C(O)[C@H](CC(=O)N1C[C@H]2CCCC[C@H]2C1)Cc1ccccc1,inactive
9,NC(=O)C(c1ccccc1)(c1ccccc1)[C@@H]1CCN(CCc2ccc3c(c2)CCO3)C1,inactive
10,C#C[C@]1(O)CC[C@H]2[C@@H]3CCc4cc(O)ccc4[C@H]3CC[C@@]21C,inactive
11,Nc1ccc(O)c([N+](=O)[O-])c1,inactive
12,O=C(Nc1ccc2c(c1)CCN(Cc1ncn[nH]1)C2)c1ccccc1-c1ccc(C(F)(F)F)cc1,inactive
13,CC(=O)O[C@H]1C[C@@]2(C)[C@@H](C[C@@H](O)[C@H]3[C@@]4(C)CC[C@@H](O)[C@@H](C)[C@@H]4CC[C@@]32C)/C1=C(\CCC=C(C)C)C(=O)O,inactive
14,COc1cc(CNC(=O)CCCC/C=C/C(C)C)ccc1O,inactive
15,Fc1ccc2[nH]c(CN3CCN(c4ccccn4)CC3)cc2c1,inactive
16,O=C(Nc1ccc2[nH]ncc2c1)C1CCC1,inactive

row,Structure (SMILES),Potency
1,O=[N+]([O-])c1ccc(CNc2nc(NCc3cccc(C(F)(F)F)c3)nc3nc[nH]c23)cc1,inactive
2,O=C(O)/C=C\C(=O)O,inactive
3,CCCCN(CC)c1nc(C)nc2c1c(C)cn2-c1c(C)cc(C)cc1C,inactive
4,CC(C(=O)O)c1ccc(C(=O)c2ccccc2)s1 (centres undefined),inactive
5,O=C1CN(/N=C/c2ccc([N+](=O)[O-])o2)C(=O)N1,inactive
6,CCCSc1ccc2nc(NC(=O)OC)[nH]c2c1,3.55 µM (active)
7,CC1(C)[C@@H](O[C@H]2O[C@H](C(=O)O)[C@@H](O)[C@H](O)[C@H]2O[C@@H]2O[C@H](C(=O)O)[C@@H](O)[C@H](O)[C@H]2O)CC[C@]2(C)[C@H]3C(=O)C=C4[C@@H]5C[C@@](C)(C(=O)O)CC[C@]5(C)CC[C@@]4(C)[C@]3(C)CC[C@@H]12,inactive
8,COc1ccc(/C=C/C(=O)Nc2ccccc2C(=O)O)cc1OC,inactive
9,CC(C(=O)O)c1ccc(C(=O)c2cccs2)cc1 (centres undefined),inactive
10,Nc1nc2ccc([N+](=O)[O-])cc2s1,inactive
11,COC(=O)C1=C(C)NC(C)=C(C(=O)OC)C1c1cccc(NC(=O)NCCCN2CCC(c3cccc(OC)c3)CC2)c1,inactive
12,O=C1CC[C@@H](C(=O)N2CSC[C@H]2C(=O)O)N1 ([pGlu]-[Thz]-OH),inactive
13,CC1(C)S[C@@H]2[C@H](NC(=O)[C@H](N)c3ccccc3)C(=O)N2[C@H]1C(=O)O,inactive
14,COC(=O)Nc1nc2ccc(C(=O)C3CC3)cc2[nH]1,3.16 µM (active)
15,S=c1[nH]c2ccccc2s1,inactive
